Experimental data as given in PubChem BioAssay AID977606 (Broad Institute, 2014).
About 430 (29%) of roughly 1,500 compounds were called active. The rule behind the calls is not given here. Only a sample is shown. Measured potencies and affinities stand elsewhere.

Assay: glucose-independent GLuc insulin release activation – cell-based, INS-1E, Gaussia luciferase, luminescence, cherry-pick, counter-screen for glucose-dependent insulin secretion activators, dose response (AID 977606)
Conditions: INS-1E Gaussia luciferase insulin secretion, no glucose, 100% = twice neutral-control luminescence; series mostly up to 35 µM

SMILES | outcome
COc1ccc(CCN=C(N)NS(=O)(=O)c2ccc(C)c(C)c2)cc1OC | inactive
CC1CC(C)CN(CC(O)COCc2ccccc2F)C1 (configuration not stated) | inactive
O=C(N1CCOCC1)N1CCN(c2ccccn2)CC1 | inactive
CCN(Cc1ccncc1)C(=O)c1cccc(S(=O)(=O)N2CCCCC2)c1 | inactive
COc1ccc(N2CCN(C(c3cccs3)C(C)NC(=O)C(=O)N3CCOCC3)CC2)cc1 (configuration not stated) | inactive
O=C(NNC1CCN(Cc2ccccc2)CC1)c1ccccc1 | inactive
CN(Cc1ccc(OCC(O)CN(C)Cc2ccccc2)cc1)Cc1nccn1C (configuration not stated) | inactive
CC(NC1CCN(Cc2ccccc2)CC1)c1ccc(F)cc1 (configuration not stated) | inactive
CC(Oc1ccccc1Cl)C(=O)Nc1ccc(S(=O)(=O)Nc2nccs2)cc1 (configuration not stated) | inactive
CCNc1nc(NC(C)CC)nc(ON=C(C)C)n1 (configuration not stated) | inactive
Cc1cc(=O)oc2c3c(cc(OCC(=O)NC(C)C)c12)OC(C)(C)CC3 | inactive
O=C(O)COc1ccc2c3c(c(=O)oc2c1)CCC3 | inactive
O=c1[nH]c2ccccc2nc1-c1nnnn1C1CCCC1 | inactive
CCOc1ccc(OCCC(=O)N(CC)CC(=O)NCc2cccs2)cc1 | inactive
CC(O)c1nc2ccccc2n1C1CCCCC1 (configuration not stated) | inactive
COc1ccc(N2C(=O)CC(Sc3nc(C)cc(C)c3C#N)C2=O)cc1 (configuration not stated) | inactive
COc1cc(C(=O)Nc2cc(C(F)(F)F)ccc2N2CCOCC2)ccc1OCC(=O)N1CCOCC1 | inactive
O=C(Nc1ccccc1Oc1ccsc1C(=O)O)c1ccccc1F | inactive
Cc1cc(C)nc(NC(N)=NCCc2c[nH]c3ccccc23)n1 | inactive
CCOC(=O)c1[nH]cnc1C(=O)NC(C)C | inactive
O=C1c2[nH]nc(-c3ccccc3)c2C(c2ccccc2)N1c1ccccc1 (configuration not stated) | inactive
NS(=O)(=O)c1ccc(CNC(=O)c2cc(S(=O)(=O)N3CCOCC3)ccc2N2CCCC2)cc1 | inactive
CCOc1ccc2oc(=O)cc(CN3CCOCC3)c2c1 | inactive
CCCNC(=O)c1ccccc1NC(=O)COc1ccc(OC)cc1 | inactive

SMILES | outcome
Cc1cccc(NC(=O)c2ccc(OCc3c(C)noc3C)cc2)c1C | inactive
COc1ccc(Nc2nc(NCc3cccs3)nc3ccsc23)cc1OC | inactive
COc1ccc(C(=O)/C=C2\NCCc3cc(OC)c(OC)cc32)cc1OC | inactive
COC(=O)c1ccc(OC)c(OC2CCCC2)c1 | inactive
Cc1cccc2nc(-c3ccco3)c(Nc3ccccc3)n12 | inactive
Cc1ccc(C(=O)c2sc(Nc3ccccc3)c(C#N)c2N)cc1 | inactive
CNc1ccc2ncc(-c3ccc(OC)c(OC)c3)n2n1 | inactive
C/C=C/Cn1c(N2CCCCCC2)nc2c1c(=O)[nH]c(=O)n2C | inactive
CC(C)CCn1c(N2CCCC2)nc2c1c(=O)[nH]c(=O)n2C | inactive
Cn1c(=O)[nH]c(=O)c2c1nc(NC1CCCC1)n2Cc1ccccc1 | inactive
C/C(Cl)=C/CSc1nc2c(c(=O)[nH]c(=O)n2C)n1C(C)C | inactive
CN(Cc1ccccc1)c1nc2c(c(=O)[nH]c(=O)n2C)n1Cc1ccccc1 | inactive
CCCCCCn1c(SCC(C)C)nc2c1c(=O)[nH]c(=O)n2C | inactive
CCCN1C[C@@H](C)[C@@H](OC)CN(C)C(=O)c2ccc(NC(=O)c3cccc(F)c3)cc2OC[C@H]1C | inactive
O=C(O)C1Cc2c([nH]c3ccccc23)C(c2ccc3c(c2)OCO3)N1 (configuration not stated) | inactive
COc1cc2c(cc1OC)-c1cc(NCc3ccccn3)nc(=O)n1CC2 | inactive
CCOc1ccc(CCNS(=O)(=O)c2cn(C)cn2)cc1OCC | inactive
CC(=O)N1CCN(C(=O)COC(=O)c2ccc(S(C)(=O)=O)cc2)CC1 | inactive
CC(C)(C)NC(=O)N1c2ccccc2Sc2ccccc21 | inactive
CCn1ncc2c1C(=O)NC1c3ccccc3C(=O)N21 (configuration not stated) | inactive
O=C(NNC(=O)c1cc2cc3ccccc3nc2s1)c1cccc(C(F)(F)F)c1 | inactive
Cc1cc(C)cc(C(=O)NC(=S)Nc2ccc(-c3cc4ccccc4oc3=O)cc2)c1 | inactive
COc1ccc(-c2nc(CCl)cs2)cc1OC | inactive
C=CCn1c(-c2csc(-c3ccc(OC)c(OC)c3)n2)n[nH]c1=S | inactive

SMILES | outcome
O=C(c1ccccc1)N(C(=O)c1ccccc1)N1CCCC1 | inactive
CN(c1ccc(C(=O)N2CCN(Cc3ccccc3)CC2)cc1)S(=O)(=O)c1ccccc1 | inactive
CCCn1nc(NC(=O)c2ccco2)c2cc3ccccc3nc21 | inactive
CCn1nc(NC(=O)c2ccco2)c2cc3ccccc3nc21 | inactive
O=C1c2cccnc2C(Nc2ccc(F)c(Cl)c2)N1Cc1cccs1 (configuration not stated) | inactive
CCOc1ccccc1OCCC(=O)NNC(=O)Cn1nc(C)cc1C | inactive
CCOc1cc(/C=N/NC(=O)CCn2nnc3ccccc32)ccc1O | inactive
N#CCc1nn(-c2ccccc2)c2ncnc(N)c12 | inactive
CN(C)CCCN(C(=O)c1ccco1)c1nc2c(F)cccc2s1 | inactive
O=C(c1cccnc1)N(Cc1ccccc1)c1ccccc1 | inactive
COc1ccc(-c2nc(N3CCC(C)CC3)[nH]c(=O)c2C#N)cc1 | inactive
COc1ccc(-c2ccc(SCc3cccnc3)nn2)cc1OC | inactive
CC(C)CCN(CC(=O)NCc1ccc(F)cc1)S(=O)(=O)c1ccccc1F | inactive
O=C(NN(Cc1ccccc1)Cc1ccccc1)c1ccccc1 | inactive
O=C(COC(=O)C1CCC1)NC(=O)c1ccccc1 | inactive
O=C(O)c1ccc(S(=O)(=O)NCc2ccc3c(c2)OCO3)cc1 | inactive
O=C(c1ccc2c(c1)OCO2)N1CCN(S(=O)(=O)c2ccccc2)CC1 | inactive
CC(C)OCC(O)CN1CCC(Cc2ccccc2)CC1 (configuration not stated) | inactive
OC(c1ccc(Cl)cc1)C(CN1CCOCC1)c1ccccc1 (configuration not stated) | inactive
COC(=O)CN(c1cccc(C)c1)S(=O)(=O)c1ccccc1 | inactive
COCCNC(=O)c1ccc(N(C)S(=O)(=O)c2ccc(OC)c(OC)c2)cc1 | inactive
CCOc1ccc(-c2nc(CSc3nnc(N)s3)cs2)cc1OC | inactive
C=CCNC(=O)COc1coc(CN2CCN(C(=O)c3ccco3)CC2)cc1=O | inactive
C=C[C@@]1(C)CC(=O)[C@]2(O)[C@@]3(C)[C@@H](O)CCC(C)(C)[C@@H]3[C@H](O)[C@H](OC(C)=O)[C@@]2(C)O1 | inactive
